# Data as given in the supplement of paper PMC10811239.
# System: LEGO organoid PTCC (PTEN-/-; TP53-/-; CDKN2A-/-; CDKN2B-/-)
# Assay: bioluminescence (viable cell) signal fold change after vs before treatment, normalised to DMSO (ratio); higher = more tumour cell growth / less inhibition
# Details: 10 µM; treatment time 6 days
# Procedure: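 Luc2-labelled iPSC-derived glioblastoma-like organoids (LEGOs, genotypes PT = PTEN-/-;TP53-/-, PTCC = plus CDKN2A/B-/-, PTN = plus NF1-/-) were treated with 10 uM drug for 6 days (applied every other day) at 37 C. Bioluminescence imaging was done before treatment and 2 days after the last dose. BLI signals were normalised to the DMSO control on the same day and then to the pre-treatment signal (N=3).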
row,Compound,bioluminescence
1,Nc1[nH]c(=O)ncc1F [Fluorocytosine],1.01
2,CO/N=C(\C(=O)N[C@@H]1C(=O)N2C(C(=O)[O-])=C(CSc3nc(=O)c([O-])nn3C)CS[C@H]12)c1csc(N)n1.CO/N=C(\C(=O)N[C@@H]1C(=O)N2C(C(=O)[O-])=C(CSc3nc(=O)c([O-])nn3C)CS[C@H]12)c1csc(N)n1.O.O.O.O.O.O.O.[Na+].[Na+].[Na+].[Na+] [Ceftriaxone sodium],1.62
3,Nc1nc2ccc(OC(F)(F)F)cc2s1 [Riluzole],1.26
4,COc1cc2c(cc1OC)C(=O)C(CC1CCN(Cc3ccccc3)CC1)C2.Cl (stereo not drawn) [Donepezil HCl],0.812
5,Cc1ccc(C(=O)c2cc(O)c(O)c([N+](=O)[O-])c2)cc1 [Tolcapone],2.93
6,CN1[C@@H]2CCC[C@H]1C[C@@H](NC(=O)c1nn(C)c3ccccc13)C2.Cl [Granisetron hydrochloride],0.701
7,CS(=O)(=O)O.Cc1ccc(NC(=O)c2ccc(CN3CCN(C)CC3)cc2)cc1Nc1nccc(-c2cccnc2)n1 [Imatinib Mesylate],1.35
8,CC(C)(C)c1cc(C(C)(C)C)c(NC(=O)c2c[nH]c3ccccc3c2=O)cc1O [Ivacaftor],0.191
9,CN=C(NC#N)NCCSCc1nc[nH]c1C [Cimetidine],2.25
10,CC(C)Oc1ccc(-c2nc(-c3cccc4c3CC[C@@H]4NCCO)no2)cc1C#N [Ozanimod],0.828
11,CO[C@H]1C(=O)[C@]2(C)[C@@H](OC)C[C@H]3OC[C@@]3(OC(C)=O)[C@H]2[C@H](OC(=O)c2ccccc2)[C@]2(O)C[C@H](OC(=O)[C@H](O)[C@@H](NC(=O)OC(C)(C)C)c3ccccc3)C(C)=C1C2(C)C [Cabazitaxel],7.3
12,CC(C)c1nc(CN(C)C(=O)N[C@H](C(=O)N[C@@H](Cc2ccccc2)C[C@H](O)[C@H](Cc2ccccc2)NC(=O)OCc2cncs2)C(C)C)cs1 [Ritonavir],2
13,Cc1nc2n(c(=O)c1CCN1CCC(c3noc4cc(F)ccc34)CC1)CCCC2 [Risperidal],1.93
14,CC(C(=O)O)c1cccc(C(=O)c2ccccc2)c1 (stereo not drawn) [Ketoprofen],1.2
15,Cc1ccccc1C(OCCN(C)C)c1ccccc1.O=C(O)CC(O)(CC(=O)O)C(=O)O (stereo not drawn) [Orphenadrine Citrate],2.65
16,CS(=O)(=O)c1ccc(C2=C(c3ccccc3)C(=O)OC2)cc1 [Rofecoxib],0.638
17,CS(=O)(=O)c1cccc(C[C@H](NC(=O)c2c(Cl)cc3c(c2Cl)CCN(C(=O)c2ccc4ccoc4c2)C3)C(=O)O)c1 [Lifitegrast],1.08
18,COc1cccc2c1C(=O)c1c(O)c3c(c(O)c1C2=O)C[C@@](O)(C(=O)CO)C[C@@H]3O[C@H]1C[C@H](N)[C@@H](O)[C@H](C)O1.Cl [Epirubicin hydrochloride],0
19,CC/C(=C(\c1ccccc1)c1ccc(OCCN(C)C)cc1)c1ccccc1.O=C(O)CC(O)(CC(=O)O)C(=O)O [Tamoxifen Z-isomer citrate],1.41

row,Compound,bioluminescence
1,N#Cc1ccc2[nH]cc(CCCCN3CCN(c4ccc5oc(C(N)=O)cc5c4)CC3)c2c1 [Vilazodone],1.83
2,Cl.N=C(N)NC(=O)Cc1c(Cl)cccc1Cl [Guanfacine hydrochloride],1.24
3,Cc1c(C)c2c(c(C)c1O)CC[C@@](C)(CCC[C@H](C)CCC[C@H](C)CCCC(C)C)O2 [α-Vitamin E],1.41
4,CC(=O)OCC[N+](C)(C)C.[Cl-] [Acetylcholine chloride],1.09
5,CN(C)CCCN1c2ccccc2CCc2ccccc21.Cl [Imipramine hydrochloride],0.82
6,O=C(O)c1cccnc1 [Niacin],2.03
7,Cc1nc2n(c(=O)c1CCN1CCC(c3noc4cc(F)ccc34)CC1)CCCC2O (stereo not drawn) [Paliperidone],0.722
8,COc1cc2c(Nc3ccc(Br)cc3F)ncnc2cc1OCC1CCN(C)CC1 [Vandetanib],0.918
9,S=c1nc[nH]c2nc[nH]c12 [Mercaptopurine],1.6
10,CC(=O)c1c(C)c2cnc(Nc3ccc(N4CCNCC4)cn3)nc2n(C2CCCC2)c1=O.O=S(=O)(O)CCO [Palbociclib Isethionate],2.84
11,CCc1cc2c(cc1N1CCC(N3CCOCC3)CC1)C(C)(C)c1[nH]c3cc(C#N)ccc3c1C2=O.Cl [Alectinib hydrochloride],0.838
12,CN(C)CC(c1ccc(O)cc1)C1(O)CCCCC1.O=C(O)CCC(=O)O (stereo not drawn) [Desvenlafaxine succinate hydrate],0.582
13,FC(F)(F)c1ccc(CNc2ccc(Cc3c[nH]c4ncc(Cl)cc34)cn2)cn1 [Pexidartinib],3.05
14,COc1cc(C(C)=O)ccc1OCCCN1CCC(c2noc3cc(F)ccc23)CC1 [Iloperidone],1.06
15,Nc1nc(=O)n([C@@H]2CS[C@H](CO)O2)cc1F [Emtricitabine],0.872
16,N[C@H](C(=O)O)[C@H](O)c1ccc(O)c(O)c1 [Droxidopa],2.59
17,CNCCCN1c2ccccc2CCc2ccccc21.Cl [Desipramine hydrochloride],0.744
18,NS(=O)(=O)c1cc2c(cc1Cl)N=CNS2(=O)=O [Chlorothiazide],1.63
19,CN(C)CC(c1ccc(O)cc1)C1(O)CCCCC1 (stereo not drawn) [Desvenlafaxine],1.07
